Test results: ChEMBL document CHEMBL4513216, “Probing the Open Global Health Chemical Diversity Library for Multistage-Active Starting Points for Next-Generation Antimalarials” (ACS Infect Dis, 2020)
Screen size: about 69,000 compounds; about 8,600 (12%) showed an effect of 50% or more. The sample holds strong results, similar compounds and a random draw of the others, so the mix is not that of the screen.

What follows are compounds tested on Plasmodium berghei (assay: Screen against P. berghei liver stage (PbLuc), transformed with Luciferase, at 10uM). Conditions: tested at 10 uM.
Assay type: functional, HepG2

| Structure (SMILES) | INHIBITION [%] |
| --- | --- |
| O=C(NCCc1ccccc1)N1CC[C@@H]2CNS(=O)(=O)[C@@H]2CC1 | 23.1 |
| COc1ccc(CC(=O)N2CCC(Nc3ccc(C)nn3)CC2)cc1 | -16 |
| COc1ccc(CN(C)[C@@H]2CN(C(=O)c3cnn(C)c3)C[C@H]2O)cc1 | 2.71 |
| Cc1ccc(CN(C)C(=O)CN2CC(n3cccn3)C2)o1 | 28.4 |
| O=C(Cc1ccc(F)cc1)N1CCN(CC(O)c2ccccc2)CC1 (stereo unspecified) | 29.7 |
| CN1CCNC(Cc2ccc(-c3ccccc3)cc2)C1=O (stereo unspecified) | 23.2 |
| OCCCc1nncn1-c1cccc(C(F)(F)F)c1 | 33.4 |
| CC1CCN(CCCNS(=O)(=O)Cc2ccccc2F)CC1 | 26.9 |
| CN1C(Cn2cccn2)C[C@@H]2CN(Cc3nccs3)CC[C@@H]21 (stereo partly specified) | 20.4 |
| Cc1ccc(NC(=O)C2CSCN2C(=O)c2cnsn2)c(C)c1 (stereo unspecified) | -50.6 |
| Cc1cncnc1C1CCN(CC(N)=O)CC1 | -16.9 |
| CS(=O)(=O)NC1CC2(CCN(CCF)CC2)Oc2ccccc21 (stereo unspecified) | 12.5 |
| O=C(c1cnc(O)cc1O)N1CCCC(CCc2ccccc2F)C1 (stereo unspecified) | 15.8 |
| CCc1nc(CSC2CCCN(c3cnn(C)c3)C2=O)cs1 (stereo unspecified) | 29 |
| CC(C)(NC(=O)Cc1ccccc1F)C(=O)O | -16 |
| Cc1ccc(-n2c(SCC(=O)O)nnc2-c2cccc(C)c2)cc1 | 7.52 |
| COc1ccccc1C1=NOC(CC2(C(=O)NC(C)C)CCOCC2)C1 (stereo unspecified) | -29.8 |
| CCN(CC)c1ccc2ccc(C(=O)NC3CC3)cn12 | 24.6 |
| C1CC(CN2C[C@@H]3CC[C@H]2CN(Cc2noc(C4CCCC4)n2)C3)C1 | 18.6 |
| CN1CCCC(c2nccnc2-c2cccc(Cl)c2)C1 (stereo unspecified) | 11.575 |
| CCCn1cc(Cl)c(C(=O)N2C[C@@H](O)[C@H](Oc3ccccc3)C2)n1 | -10.55 |
| CC(=O)N1CCC2(CC1)c1ncc(-c3ccccc3)n1CCN2C(C)=O | -15.3 |
| CCS(=O)(=O)N1CCc2c(CN3CCOCC3)cncc2C1 | 92.1 |
| c1cc(NCc2ccncc2)nc(C2CCCN2)c1 (stereo unspecified) | 14 |
| CC(C)NC(=O)c1ccc2c(c1)nc1n2CCN(Cc2ccco2)C1 | -11.4 |
| CC1(C(=O)N2CCOCC2)CN(Cc2ncc[nH]2)CCO1 (stereo unspecified) | 27.8 |

| Structure (SMILES) | INHIBITION [%] |
| --- | --- |
| CN(c1ncc(C(N)=O)cc1Cl)C1CCC(c2ccccc2)CC1 (stereo unspecified) | 38.1 |
| O=C(NC1CC1)[C@@H]1CCO[C@@H]2CCN(CCc3ccccc3)C[C@@H]21 | 27.3 |
| CCc1onc(C)c1C(=O)N1CCC(c2cc3ncccc3cn2)CC1 | 17.1 |
| O=C(NC1CC1)c1cc(NC(=O)N2CCCC(O)C2)ccc1Cl (stereo unspecified) | 28.5 |
| CCCS(=O)(=O)NCC1OCCc2cn(CC3CCOCC3)nc21 (stereo unspecified) | 55.5 |
| CN(Cc1cscn1)C(=O)C(c1ccccc1)N1CCSCC1 (stereo unspecified) | 60.3 |
| O=C(c1ccoc1)N1CCO[C@]2(CCC[C@H]2COCc2cccnc2)C1 | -34.7 |
| O=S(=O)(c1ccc(F)cc1)n1cc(Cl)cn1 | 51 |
| Cc1cccc(C(=O)N2CCc3ncnc(C4CCOC4)c3CC2)n1 (stereo unspecified) | 15.9 |
| CCN(CC)S(=O)(=O)CC(=O)N1CCc2ccc(F)cc21 | 67.4 |
| CCCn1ncc(CN(CCN(C)C)Cc2ccsc2)c1C | 57.5 |
| Cc1nc2c(c(NC3CCN(Cc4ccccc4)CC3)n1)CCNCC2 | -4.28 |
| CC(C)CN1CC(O)CN(S(=O)(=O)c2ccc(F)cc2)CC1=O (stereo unspecified) | 34.3 |
| O=C1CC2(CCN(S(=O)(=O)c3cccs3)C2)CN1c1cccc(F)c1 (stereo unspecified) | -20.8 |
| Cc1cc(C(=O)N[C@H]2CN(CCC(N)=O)C[C@@H]2C2CC2)sc1C | 50.5 |
| O=C1N(Cc2cccnc2)CCC12CCCN(c1ncccn1)C2 (stereo unspecified) | 87.2 |
| O=C(NCc1ccccc1Cn1cncn1)C1CC1 | 49.8 |
| CCc1cc(N2CCC(N3CCSCC3)CC2)n2nccc2n1 | 35 |
| CCCc1nn(Cc2ccc(Br)s2)c(=O)o1 | 40.5 |
| CCC1c2ccsc2CCN1C(=O)NCc1ccnc(N(C)C)c1 (stereo unspecified) | -0.44 |
| COCCN1C[C@@H](C)[C@@]2(COCCN(C(=O)c3cccs3)C2)C1 | 20.1 |
| CCOc1ccc(Cl)c(C(=O)N2CCN(c3ccncc3)CC2)n1 | 10 |
| COCCCC1(C(=O)O)CCCN(Cc2ccccc2C)C1 (stereo unspecified) | 14.9 |
| Cc1ccc2c(c1)CCC2NCc1c(C)nn(CCO)c1C (stereo unspecified) | -40.4 |
| COC[C@H]1CCCN1c1nccc(-c2cnn(-c3ccccc3C)c2)n1 | 78.5 |
